From the antibiotic and cytotoxicity screens of Wong et al. (2023) come the findings set out here.

The whole screen tested about 39,000 compounds, of which about 3,300 (8.5%) were called active. This is one part of a sample in which actives are shown more often than they occur.

The subject of the assay is HepG2. As to the kind of experiment: cytotoxicity call (relative viability < 0.9). The conditions noted are these: 10 µM.
In the case of `COc1ccc(S(=O)(=O)N(C)C[C@@H]2OCCCC[C@@H](C)Oc3ccc(NC(=O)CCCCCC(=O)Nc4ccccc4N)cc3C(=O)N([C@H](C)CO)C[C@@H]2C)cc1`, the cytotoxicity call is “inactive”. In the case of `Cc1ccc(S(=O)(=O)N(C)C[C@H]2OCCCC[C@H](C)Oc3ccc(NC(=O)Nc4cccc5ccccc45)cc3C(=O)N([C@@H](C)CO)C[C@H]2C)cc1`, the cytotoxicity call was “inactive”.

Consider `C[C@H](CO)N1C[C@H](C)[C@H](CN(C)S(=O)(=O)c2ccccc2F)Oc2ncc(C#Cc3cccnc3)cc2C1=O`, for which the cytotoxicity call is “inactive”. With `COc1ccc(NC(=O)Nc2ccc3c(c2)CC(=O)N([C@@H](C)CO)C[C@H](C)[C@@H](CN(C)Cc2ccc(C(=O)Nc4ccccc4N)cc2)O3)cc1` the entry was “inactive”; with `C[C@@H]1CN([C@H](C)CO)C(=O)c2cc(NC(=O)C3CCCCC3)ccc2O[C@@H](C)CCCCO[C@@H]1CN(C)Cc1ccc(C(=O)O)cc1`, “inactive”; with `O=C(C[C@@H]1CC[C@@H](NC(=O)Cc2ccccn2)[C@@H](CO)O1)NCCc1ccncc1`, “inactive”. The result for `CC(=O)N[C@H]1[C@H]([C@H](O)[C@H](O)CO)OC(C(=O)O)=C[C@@H]1NC(=N)N` reads “inactive”; that for `COC1=C2C[C@@H](C)C[C@H](OC)[C@H](O)[C@@H](C)/C=C(\C)[C@H](OC(N)=O)[C@@H](OC)/C=C\C=C(/C)C(=O)NC(=CC1=O)C2=O`, “active”. The result for `CN[C@@H]1[C@@H](O)[C@@H](O[C@@H]2[C@@H](O)[C@H](O[C@H]3O[C@H]([C@@H](C)NC)CC[C@H]3N)[C@@H](N)C[C@H]2N)OC[C@]1(C)O` reads “inactive”; that for `C/C(=C\C(=O)OCCCCCCCCC(=O)O)C[C@@H]1OC[C@H](C[C@@H]2O[C@H]2[C@@H](C)[C@H](C)O)[C@@H](O)[C@H]1O`, “inactive”; that for `C[C@@H]1C(=O)O[C@@H]2C[C@@](C)(O)[C@H]3C[C@H]4O[C@@]4(C)[C@@]3(O)C(=O)[C@@H]12`, “inactive”.

On to `C[C@H]1CN([C@@H](C)CO)C(=O)c2cc(NS(=O)(=O)c3ccc(Cl)cc3)ccc2O[C@@H]1CN(C)Cc1ccc(C(F)(F)F)cc1`, for which the cytotoxicity call is “inactive”. As for `Cc1noc(C)c1S(=O)(=O)Nc1ccc2c(c1)C(=O)N([C@@H](C)CO)C[C@H](C)[C@@H](CN(C)Cc1ccc(C(F)(F)F)cc1)OCCCC[C@@H](C)O2`, the cytotoxicity call is “inactive”. Take `C[C@@H]1CN([C@@H](C)CO)C(=O)c2cc(NS(=O)(=O)c3cccs3)ccc2O[C@@H]1CN(C)Cc1ccc(-c2ccccc2)cc1`: the cytotoxicity call is “inactive”. With `C[C@@H]1CN([C@@H](C)CO)C(=O)c2cc(NS(=O)(=O)c3ccccc3)ccc2O[C@@H](C)CCCCO[C@H]1CN(C)Cc1ccccc1` the entry was “inactive”; with `COc1cc(OC)c(C(=O)CCCN2CCCC2)c(OC)c1.Cl`, “inactive”. Consider `COCC#Cc1cnc2c(c1)C(=O)N([C@@H](C)CO)C[C@H](C)[C@@H](CN(C)C(=O)c1cnccn1)O2`, for which the cytotoxicity call is “inactive”. Regarding `c1ccc(-c2n[nH]c3c2CCC3)cc1`, the cytotoxicity call is “inactive”. With `Cn1cnc(S(=O)(=O)N[C@@H]2CC[C@@H](CC(=O)Nc3ccccc3)O[C@H]2CO)c1`, the cytotoxicity call was “inactive”. For `COC1=C(OC)C(=O)C(C/C=C(\C)CC/C=C(\C)CC/C=C(\C)CC/C=C(/C)CC/C=C(\C)CC/C=C(\C)CC/C=C(\C)CC/C=C(\C)CC/C=C(\C)CCC=C(C)C)=C(C)C1=O`, the cytotoxicity call is “inactive”.

Take `CO[C@@H]1[C@H](O)[C@@H](CO)O[C@H]1n1cc(C)c(N)nc1=O`: the cytotoxicity call is “inactive”. The result for `C[C@H](CO)N1C[C@H](C)[C@@H](CN(C)C(=O)Nc2ccc(C(F)(F)F)cc2)OCCCC[C@H](C)Oc2ccc(NC(=O)NC3CCCCC3)cc2C1=O` reads “inactive”; that for `C[C@@H]1CN([C@H](C)CO)C(=O)c2c(c3ccccc3n2C)-c2ccccc2CO[C@H]1CN(C)C(=O)Nc1cccc(F)c1`, “inactive”; that for `COc1cc2c(cc1OC)-c1c(oc3c4c(ccc3c1=O)OC(C)(C)C=C4)CO2`, “active”. With `C[C@@H]1CN([C@@H](C)CO)C(=O)c2cccc(NC(=O)CCCCCC(=O)Nc3ccccc3N)c2O[C@@H]1CN(C)Cc1ccc(Oc2ccccc2)cc1` the entry was “active”.

Consider `C=CCC[C@H](Cc1ccc(F)cc1)C(=O)OC[C@@H](NC(=O)[C@@H](CC=C)CC(=O)N(CCO)Cc1ccccc1)c1ccccc1`, for which the cytotoxicity call was “inactive”. With `CN1CCC(=C2c3ccccc3C=Cc3ccccc32)CC1.Cl`, the cytotoxicity call is “active”. On to `C[C@@H]1CN([C@@H](C)CO)C(=O)c2cccc(NC(=O)c3cnccn3)c2O[C@@H]1CN(C)S(C)(=O)=O`, for which the cytotoxicity call is “inactive”. The result for `C[C@@H]1CCCCO[C@H](CN(C)C(=O)Nc2ccccc2)[C@H](C)CN([C@@H](C)CO)C(=O)c2cc(NC(=O)Nc3ccc(C(F)(F)F)cc3)ccc2O1` reads “inactive”; that for `C[C@@H]1CN([C@@H](C)CO)C(=O)c2c(c3ccccc3n2C)-c2ccccc2CO[C@H]1CN(C)Cc1ccccc1`, “active”; that for `O=C(CN1CCOCC1)NCC[C@@H]1CC[C@@H](NC(=O)Nc2ccccc2)[C@H](CO)O1`, “inactive”. Consider `O=C(C[C@H]1CC[C@H]2[C@@H](COC[C@@H](O)CN2C(=O)Nc2cccc(Cl)c2)O1)NCc1ccccc1F`, for which the cytotoxicity call is “inactive”. The result for `COc1ccc(NC(=O)Nc2cccc3c2O[C@@H](CN(C)Cc2ccc(Oc4ccccc4)cc2)[C@H](C)CN([C@@H](C)CO)C3=O)cc1` reads “active”; that for `C[C@@H]1CCCCO[C@H](CN(C)C(=O)NC2CCCCC2)[C@@H](C)CN([C@H](C)CO)C(=O)c2cc(NC(=O)c3ccccc3)ccc2O1`, “inactive”; that for `Cc1noc(C)c1S(=O)(=O)Nc1ccc2c(c1)C(=O)N([C@H](C)CO)C[C@H](C)[C@H](CN(C)C(=O)Nc1ccccc1)O2`, “inactive”. For the compound `C[C@@H]1CN([C@@H](C)CO)C(=O)c2cccc(NC(=O)Nc3ccc(C(F)(F)F)cc3)c2O[C@@H]1CN(C)Cc1ccc(Oc2ccccc2)cc1`, the cytotoxicity call was “active”. Turning to `CCS(=O)(=O)Nc1ccc2c(c1)C(=O)N(C)[C@@H]1CC[C@@H](CC(=O)N[C@H]3CCN(Cc4ccccc4)C3)O[C@@H]1CO2`, the cytotoxicity call is “inactive”. Regarding `Cc1cc(C(=O)Nc2cccc3c2O[C@@H](CN(C)C(=O)NC2CCCCC2)[C@H](C)CN([C@@H](C)CO)C3=O)n(C)n1`, the cytotoxicity call was “inactive”. In the case of `C=C[C@](C)(O)CC/C=C(\C)C(=O)O[C@@H]1[C@@H](O[C@@](C)(C=C)CC/C=C(\C)C(=O)O[C@H]2C[C@@]3(C(=O)O[C@H]4OC[C@@H](O[C@H]5O[C@@H](CO)[C@@H](O)[C@@H](O[C@H]6O[C@@H](CO)[C@@H](O[C@H]7O[C@@H](CO)[C@@H](O)[C@@H](O)[C@@H]7O)[C@@H](O)[C@@H]6O)[C@@H]5O)[C@@H](O)[C@@H]4O)[C@@H](O)C[C@@]4(C)C(=CC[C@H]5[C@@]6(C)CC[C@@H](O[C@H]7O[C@@H](CO)[C@@H](O[C@H]8O[C@@H](CO)[C@@H](O)[C@@H](O[C@H]9OC[C@@H](O)[C@@H](O)[C@@H]9O)[C@@H]8O)[C@@H](O)[C@@H]7O)C(C)(C)[C@@H]6CC[C@@]54C)[C@@H]3CC2(C)C)OC[C@@H](O)[C@H]1O`, the cytotoxicity call is “active”. With `C[C@@H]1CN([C@@H](C)CO)C(=O)Cc2cc(NC(=O)Nc3ccc(C(F)(F)F)cc3)ccc2O[C@H]1CN(C)Cc1ccccc1` the entry was “inactive”.

Take `O=C(C[C@H]1C[C@@H]2c3cc(NC(=O)Nc4ccc(C(F)(F)F)cc4)ccc3O[C@@H]2[C@H](CO)O1)NCc1cc(F)ccc1F`: the cytotoxicity call was “inactive”. With `C[C@H](CO)N1C[C@H](C)[C@H](CN(C)C(=O)c2ccccc2)OCCCC[C@H](C)Oc2ccc(NC(=O)c3ccccc3)cc2C1=O` the entry was “inactive”.

With `CS(=O)(=O)N1CC[C@@H]2OCCN(C(=O)c3cccnc3)[C@@H]2C1`, the cytotoxicity call was “inactive”. With `O=C(c1ccccc1F)N1c2ccccc2Sc2ccccc21`, the cytotoxicity call is “inactive”. As to `COc1ccc(NC(=O)N(C)C[C@H]2Oc3c(NS(=O)(=O)c4cn(C)cn4)cccc3C(=O)N([C@@H](C)CO)C[C@H]2C)cc1`, the cytotoxicity call was “inactive”. With `C[C@@H]1CN([C@@H](C)CO)C(=O)c2cc(NC(=O)C3CC3)ccc2O[C@@H]1CN(C)Cc1ccc(C(=O)O)cc1` the entry was “inactive”; with `Cc1noc(C)c1NC(=O)Nc1ccc2c(c1)C(=O)N([C@@H](C)CO)C[C@@H](C)[C@@H](CN(C)S(C)(=O)=O)O2`, “inactive”. With `C[C@@H]1CN([C@@H](C)CO)C(=O)c2c(c3ccccc3n2C)-c2ccccc2CO[C@@H]1CN(C)Cc1ccc2c(c1)OCCN2C` the entry was “inactive”. Turning to `CC(C)c1c(C(=O)Nc2ccccc2)c(-c2ccccc2)c(-c2ccc(F)cc2)n1CCC(O)CC(O)CC(=O)[O-].[Ca+2]` (configuration not stated), the cytotoxicity call was “inactive”.

For `C[C@@H]1CCCCO[C@@H](CN(C)Cc2ccc(C(F)(F)F)cc2)[C@@H](C)CN([C@H](C)CO)C(=O)c2cc(NS(=O)(=O)c3ccc(Cl)cc3)ccc2O1`, the cytotoxicity call was “active”. With `CC12CCC3c4ccc(O)cc4CCC3C1CC(O)C2O` (configuration not stated) the entry was “inactive”; with `C[C@@H]1CN([C@H](C)CO)C(=O)c2cccc(NC(=O)c3ccc(-c4nccs4)cc3)c2O[C@H]1CN(C)Cc1ccc(Cl)c(Cl)c1`, “inactive”.
